Assay outcomes as filed in PubChem BioAssay.
ERa coact pot = enhances coactivator binding to human estrogen receptor alpha; P03372; TR-FRET ERalpha-LBD/SRC-Cy5 coactivator binding, 2 h; 100 = basal binding, no effect; coactivator binding (% of control), % at 25.6 µM; 86,000 compounds, 1.3% hits; AID 639; in the data active = activity above about 200%;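 also: binding measured in presence of low estradiol as agonist stimulus; 0% = peptide alone without receptor and 100% = receptor with peptide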
ERa coact inh = blocks coactivator binding to human estrogen receptor alpha. inhibition, % at 25.6 µM. 86,000 compounds, 1.7% hits. TR-FRET ER-alpha LBD / SRC-1 peptide, estradiol-bound; in the data active = inhibition above about 50%;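 also: 0% = receptor plus peptide control and 100% = peptide only without receptor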
ERb SRC1 inh = ER-beta (human) coactivator binding inhibition; Q92731; TR-FRET ER-beta LBD / SRC1-Cy5 peptide binding; receptor agonist-loaded with 1 µM estradiol; inhibition, % at 25.6 µM; 86,000 compounds, 1.3% hits; AID 633;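 active = compounds whose percent inhibition of the receptor-coactivator binding signal exceeds about 50% in the single-dose screen, limit read from the data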;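 also: 0% = receptor plus peptide wells without compound and 100% = peptide-only wells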
MRP1 act = activators of MRP-1; H69AR cells + doxorubicin, viability rescue, CellTiter-Glo; viability increase, % at 10 µM; 140,000 compounds, 0.61% hits;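 active = viability gain under doxorubicin at or above a set limit, the compound median plus 3 SD, cut at about 4.7% in these data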;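 also: MRP-1 overexpressing cells given doxorubicin 25 µM after compound pretreatment; 18-22 h compound pretreatment then 72 h with doxorubicin before readout; 0% = doxorubicin-only wells and 100% = vehicle-treated cells without doxorubicin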
MRP resist rev = compounds reversing MRP-mediated drug resistance. 85,000 compounds, 0.04% hits. differential viability (reversal), % at 10 µM. H69AR cells + 2 uM doxorubicin, CellTiter-Glo, 72 h;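 active = viability drop by adding the cancer drug above about 55%, with treated viability meeting a 40% cutoff, limit read from the data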;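 also: viability without doxorubicin minus viability with 2 µM doxorubicin for each compound; larger differential means the compound sensitizes cells more to doxorubicin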
Smad3 FoxH1 inh = inhibitors of human Smad3 transcription factor binding | P84022 | TR-FRET Smad3/Dy647-FoxH1 peptide binding, europium anti-His | inhibition, % at 25 µM | 88,000 compounds, 0.29% hits | AID 630;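 active = compounds that reduce the energy-transfer binding signal between the protein and its labelled peptide by more than half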;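 also: 0% = Smad3 plus labelled peptide maximal FRET and 100% = peptide-only background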
Target sequence (P84022 whole entry, looked up): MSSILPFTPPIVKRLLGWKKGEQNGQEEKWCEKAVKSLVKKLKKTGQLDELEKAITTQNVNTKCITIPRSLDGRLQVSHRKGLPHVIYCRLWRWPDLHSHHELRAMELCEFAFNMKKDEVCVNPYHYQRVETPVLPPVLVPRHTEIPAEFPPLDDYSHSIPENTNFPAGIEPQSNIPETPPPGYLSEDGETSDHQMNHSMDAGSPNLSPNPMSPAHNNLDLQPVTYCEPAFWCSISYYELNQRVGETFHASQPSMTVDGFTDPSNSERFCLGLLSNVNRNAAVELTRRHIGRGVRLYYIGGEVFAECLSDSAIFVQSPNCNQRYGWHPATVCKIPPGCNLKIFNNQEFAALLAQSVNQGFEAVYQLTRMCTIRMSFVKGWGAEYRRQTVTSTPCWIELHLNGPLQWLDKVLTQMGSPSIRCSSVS
* = called active by the depositor; i = inactive; . = no result given; [ ] = another dose, or the depositor's remark. Compounds with a hit are over-represented: about 2.8% of the library has one in this group of screens.

SMILES | ERa coact pot | ERa coact inh | ERb SRC1 inh | MRP1 act | MRP resist rev | Smad3 FoxH1 inh
Cc1ccccc1-c1nc(CS(=O)(=O)CC(=O)Nc2cc(F)ccc2F)c(C)o1 | 743*[fluorescence artefact?] | -5 | 2 | 0 | 16 | 5
Cc1nnc(SCC(=O)NCc2ccccc2)[nH]c1=O | 117 | -2 | -26 | -1 | 2 | 63*
Cn1cnc([N+](=O)[O-])c1Oc1ccc2ccccc2c1 | . | . | . | -4 | . | .
COc1ccc(NC(=O)C(NC(=O)c2ccc(=O)[nH]c2)c2ccc(OC)cc2)cc1 (stereo not given) | . | . | . | 2 | . | .
Cc1nnc(Oc2ccccc2)c2ccccc12 | 140 | 6 | -4 | -2 | 2 | 11
Cc1cc(-c2sccc2C)nc(-n2cccc2)n1 | . | . | . | -4 | . | .
O=c1[nH]c(=S)[nH]c2c1CN(CCCN1CCOCC1)CN2 | . | . | . | . | . | 9
Cc1nn(C)c(C)c1NC(=O)CSc1nc(C2CC2)nc2c1cnn2-c1ccccc1 | 102 | 20 | 9 | -7 | 78* | -8
NCCOc1ccccn1 | . | . | . | . | . | 4
Cc1csc(N/N=C/c2ccc(O)c([N+](=O)[O-])c2)n1 | 4 | 99*[fluorescence artefact?] | 99*[fluorescence artefact?] | -2 | 25 | 14
Cc1ccc(CSc2nc3ccncc3n2CC(=O)Nc2cc(C)cc(C)c2)cc1 | . | . | . | 1 | . | .
CCNC(=S)Nc1nc2c(cc1C(=O)OCC)CCCC2 | . | . | . | -1 | . | .
O=C1CCC(c2ccccc2)=NN1c1nc2ccccc2s1 | . | . | . | . | . | 18
c1cncc(CNCc2cccnc2)c1 | . | . | . | . | . | -7
COCCn1c(=O)[nH]c(=O)c2c(C(F)(F)F)cc(-c3cccs3)nc21 | . | . | . | -4 | . | .
C[N+]1(C)CCc2cc(O)c(O)cc2[C@H]1Cc1ccc(O)c(O)c1 | . | . | . | . | . | 24
O=C(Nc1ccc(F)cc1)c1sc2cc(C(F)(F)F)cnc2c1-c1cccs1 | 185 | 21 | 21 | 2 | 12 | 14
CCC(C)n1c(=O)c(C(=O)Nc2ccccc2S(N)(=O)=O)c(O)c2ccccc21 (stereo not given) | 208* | 35 | 29 | 1 | -5 | 4
COc1cc(NC(=O)c2cc3c(C)nc4ccccc4c3o2)cc(OC)c1OC | 113 | -1 | -14 | -3 | -12 | -4
CN(C)c1ncc(C2=C(Cl)C(=O)C(N3CCCC3)=C(Cl)C2=O)s1 | 9 | 97*[fluorescence artefact?] | 94*[fluorescence artefact?] | -8 | -9 | 26
O=C1C(Cl)=C(N2CCCCC2)C(=O)C(Cl)=C1c1cnc(N2CCCCC2)s1 | 31 | 23 | 48 | -8 | 1 | 14
CN(CC(=O)Nc1sccc1C#N)C1CCCCC1 | 36 | 79*[fluorescence artefact?] | 60*[fluorescence artefact?] | -2 | 2 | -11
CCOC(=O)Nc1cc(C)ccc1OC | 115 | -2 | 10 | 0 | 11 | -9
Cc1ccc(Cn2c(=S)[nH]c3ccc(N4CCOCC4)cc3c2=O)o1 | 67 | 26 | 52*[fluorescence artefact?] | -2 | -17 | 13
O=C(Cc1cn2ccsc2n1)OCc1nc2ccccc2s1 | 37 | 64* | 64*[fluorescence artefact?] | -1 | 2 | 12
SMILES | ERa coact pot | ERa coact inh | ERb SRC1 inh | MRP1 act | MRP resist rev | Smad3 FoxH1 inh
Nc1cccc2cc(S(=O)(=O)Nc3ccc(C(=O)O)cc3)ccc12 | . | . | . | . | . | 10
COc1ccc(-n2nc(C(=O)NCC(=O)NCC3CCCO3)c3ccccc3c2=O)cc1Cl (stereo not given) | . | . | . | -3 | . | .
Cc1ccc(C(=O)NNC(=O)c2cccc(S(=O)(=O)N3CCN(c4ccccc4)CC3)c2)cc1 | . | . | . | 2 | . | .
Cc1nc2c(cnn2-c2ccccc2Cl)c(=O)n1-c1ccc(C(C)C)cc1 | 107 | 12 | 0 | -3 | -17 | -4
CN(C(=O)c1c(Br)cnn1C)C12CC3CC(CC(C3)C1)C2 | . | . | . | -3 | . | .
O=C(O)C[C@@H](C(=O)O)c1ccccc1[N+](=O)[O-] | . | . | . | . | . | 48
Cc1ccc2c(c1)c1c3n2CCN(C(=O)C2CC2)C3CCC1 (stereo not given) | 98 | 2 | -1 | -4 | 9 | 11
Cc1nnc(Oc2ccccc2F)c2ccccc12 | 128 | 51* | 26 | 1 | 26 | 3
Cc1nn(Cc2ccc(C(=O)Nc3nccs3)cc2)c(C)c1Cl | 129 | 11 | 2 | -1 | -6 | 4
Cc1nc2cccc(C(=O)NCc3ccccc3)c2o1 | 76 | 64* | 40 | -2 | . | -9
COc1cc2[nH]c3c(N4CCN(c5ccccn5)CC4)ncnc3c2cc1OC | 676*[fluorescence artefact?] | -1 | 6 | -3 | -1 | 16
O=C(NC(=S)Nc1ccccc1N1CCCC1)c1ccc(-c2cccc([N+](=O)[O-])c2)o1 | 92 | -10 | -11 | -2 | 22 | -4
Cc1cc(N=Cc2c(CO)cnc(C)c2O)c(N=Cc2c(CO)cnc(C)c2O)cc1C.[Zn] | . | . | . | . | . | 93*
CCOc1ccccc1N(CC(=O)OC)S(=O)(=O)c1ccccc1 | 110 | -4 | -2 | -1 | 2 | 1
COc1ccc(C(=O)N/N=C(\C)c2ccc3c(c2)C2C=CCC2C(c2ccccc2)N3)cc1 (stereo not given) | . | . | . | -2 | . | .
COc1ccc(C(=O)Nc2nc3c(s2)Cc2cc(OC)ccc2-3)cc1 | 7 | 95*[fluorescence artefact?] | 55* | 2 | 6 | 11
O=C(CSc1ncnc2sc3c(c12)CCCC3)N1CCC(c2noc3ccc(F)cc23)CC1 | 355*[fluorescence artefact?] | 29 | 66*[fluorescence artefact?] | 0 | 5 | 5
N#Cc1cc2c(=O)n3ccccc3nc2n(CCCn2ccnc2)c1=N | 61 | 35 | 56* | -3 | 11 | 4
O=c1c2c3nc4ccccc4nc3n(CC3CCCO3)c2ncn1CCc1ccccc1 (stereo not given) | 97 | -4 | -4 | -4 | 41 | 4
CCn1c(SCC(=O)Nc2ccc(C(=O)OC)cc2)nnc1-c1cccs1 | 304*[fluorescence artefact?] | -2 | 10 | 0 | 13 | -57
CC(C)(C)c1ccc(O)c(CN(Cc2c(O)ccc3ccccc23)C2CCCCC2)c1 | . | . | . | . | . | -5
NS(=O)(=O)c1cc2c(cc1Cl)NC=NS2(=O)=O | 96 | 7 | 94*[fluorescence artefact?] | -1 | 9 | -3
CCOC(=O)C1C(c2cccs2)NC(=O)NC1(O)C(F)(F)F (stereo not given) | 527*[fluorescence artefact?] | -2 | -1 | -1 | -14 | 7
CSc1ccccc1NC(=O)c1cnccn1 | 64 | 56*[fluorescence artefact?] | 43 | -1 | -2 | 6
Cc1ccc2nc(-c3ccccc3Cl)cc(C(=O)Nc3cc(C)on3)c2c1 | 217*[fluorescence artefact?] | -2 | 1 | 2 | 8 | -3
